The text below walks through data of article PMC13494018.

B1: design_610_f34cc193-997c-4684-af32-2a8002718429_1694_dldesign_0_cycle1_af2pred (protein)
chain: AAAAAELALRSAEALLRSARENAAAGTISPEGLRGAAEVIKDLARYAGELGGPEAAARAEELIAEADAVVA
B2: design_610_f34cc193-997c-4684-af32-2a8002718429_1837_dldesign_0_cycle1_af2pred (protein)
chain: NQVAAIAAANQALGERAYAEGLALYAADPEANREAARAAFVRAYAYFNAAAGAAIVLGDAAAAAAAQAKAEEAKAHAEALKA
B3: design_610_f34cc193-997c-4684-af32-2a8002718429_1191_dldesign_0_cycle1_af2pred (protein)
chain: AEATGQAYADILVQSARSLAAAGASPEDVVQAMDSIAQAAIDELGEEGKKYAAKGAEKAAEEVKKLNPEAAKAVAKRAEELKKQA
B4: design_610_f34cc193-997c-4684-af32-2a8002718429_2398_dldesign_0_cycle1_af2pred (protein)
chain: AAAEIARRTVEAGVRQAFAASPEEAERLAENLAKIVEGLAGPEVGERVREIVREGLRLAEKFPEYREEIAEETAERAAELVYEALS
B5: design_610_f34cc193-997c-4684-af32-2a8002718429_2230_dldesign_0_cycle1_af2pred (protein)
chain: SADQAEKQKLLAKFNEVSGEALELMEELTKAGDYETVQQVSRLLGQANGLAVAATDAATAKAALKVAEEALKLAKEALKKA
B6: design_610_f34cc193-997c-4684-af32-2a8002718429_1271_dldesign_0_cycle1_af2pred (protein)
chain: SGRVRQAQRLVEMAEELVETGEKEEAEKGKQLADAARALAEEALRRGDDPEAAKEVLERAKEVEKRAEEAIKA
B7: design_610_f34cc193-997c-4684-af32-2a8002718429_2276_dldesign_0_cycle1_af2pred (protein)
chain: AAAAAAAAAEAAARAARAKEVGQKTLDAVAARAKELGARSPALGEAEQLRLKSTAAVLAGDEAAAKAYAAQAGAILAAA
B8: design_610_f34cc193-997c-4684-af32-2a8002718429_1550_dldesign_0_cycle1_af2pred (protein)
chain: SAAIQEQTAKDWAAVLEAAAARSTEAGIRLARAVAEVFRDDPELAEATAAALTNAEVAAALRAALEEARAAAA
B9: design_610_f34cc193-997c-4684-af32-2a8002718429_2308_dldesign_0_cycle1_af2pred (protein)
chain: AAAAEAAAARLAAAKAALAAAQAKGAELAAQSPGAGIGYVWAAAVRLGETLGPEAAALAAQARAAAAAQNRALLAQSAA
B10: design_610_f34cc193-997c-4684-af32-2a8002718429_1172_dldesign_0_cycle1_af2pred (protein)
chain: LTEEEAKKLLADAKQLLELAEAALADPRFARTAITAADQAAALAKEAAKHPKVAAEAKALAARAEEVRKAAEEAAA
B11: design_611_394c5ea9-a0d3-47c4-9d48-89ba6a28fdd0_317_dldesign_0_cycle1_af2pred (protein)
chain: AEAIQKANDALQEALDYLKEMSEIAKTEKLQEAVKQIQEKVGKAAQYAIDAVKNPEKAAEYAKKAKEEAEKAKEIYEKAKKES
B12: design_610_f34cc193-997c-4684-af32-2a8002718429_1084_dldesign_0_cycle1_af2pred (protein)
chain: SAAQQAKQKALELFEQAAKLAAKYDPKAAEKFNKAKEALQAGDLGGALKYATEGVNILAKNASQEAADEVRAIATQGLISYAQAQILA
B13: design_611_394c5ea9-a0d3-47c4-9d48-89ba6a28fdd0_498_dldesign_0_cycle1_af2pred (protein)
chain: AAAATLAQVKELIAQAKADPANAAALLSQAIRLAVTTAIAAAAAGDTAAAVALSQAAIEAMKALDEVSKAA
B14: design_611_394c5ea9-a0d3-47c4-9d48-89ba6a28fdd0_264_dldesign_0_cycle1_af2pred (protein)
chain: AADEAAKKAIKQLKASVEAAARNARALAGSPDAPRAVKALKELAKVAAEGALGIAKATKDPEVAKEAKKAAEEIKKIAEETAKEIEA
B15: design_611_394c5ea9-a0d3-47c4-9d48-89ba6a28fdd0_577_dldesign_0_cycle1_af2pred (protein)
chain: VAAQLAAAQAKVDDVTAKVAEAKAAAKADPAEGVKIANATIGAAIDAMKAAKTYPPEVAAAAIAALSAQLAEASKIAISAQAKLDA
B16: design_610_f34cc193-997c-4684-af32-2a8002718429_2117_dldesign_0_cycle1_af2pred (protein)
chain: AAAAETASKAGEATIEALKAGAEAARLAEELGLDPAPYHQKAAQAIAALQAGEGSLETVTALKEELEKAAKELKEKV
B17: design_610_f34cc193-997c-4684-af32-2a8002718429_1476_dldesign_0_cycle1_af2pred (protein)
chain: ARAAAIAEEAVRFANAASARALAAAVKTTPEANAQITALVVQLLEEADRARKATDPAEAEAHFEAARALAAEAEAIAAAALA
B18: design_610_f34cc193-997c-4684-af32-2a8002718429_1816_dldesign_0_cycle1_af2pred (protein)
chain: AEAEALAAQARAHAHKALQEVSLGGDQAEADAHLAKAEEYAAQAKALDPEIGAQTQKIIDQYKALMAQAR
B19: design_610_f34cc193-997c-4684-af32-2a8002718429_1156_dldesign_0_cycle1_af2pred (protein)
chain: NPLVKQAEKNYKKAKEMAELGLASTDPLAIRSYAAFGDSLYNNAAELLKKAGKEEEAKKVEAEGEEKKAALLAKAKAAA

In the assay the target is CD276, Q5ZPR3.
Chain of CD276, Q5ZPR3 (Q5ZPR3 whole entry): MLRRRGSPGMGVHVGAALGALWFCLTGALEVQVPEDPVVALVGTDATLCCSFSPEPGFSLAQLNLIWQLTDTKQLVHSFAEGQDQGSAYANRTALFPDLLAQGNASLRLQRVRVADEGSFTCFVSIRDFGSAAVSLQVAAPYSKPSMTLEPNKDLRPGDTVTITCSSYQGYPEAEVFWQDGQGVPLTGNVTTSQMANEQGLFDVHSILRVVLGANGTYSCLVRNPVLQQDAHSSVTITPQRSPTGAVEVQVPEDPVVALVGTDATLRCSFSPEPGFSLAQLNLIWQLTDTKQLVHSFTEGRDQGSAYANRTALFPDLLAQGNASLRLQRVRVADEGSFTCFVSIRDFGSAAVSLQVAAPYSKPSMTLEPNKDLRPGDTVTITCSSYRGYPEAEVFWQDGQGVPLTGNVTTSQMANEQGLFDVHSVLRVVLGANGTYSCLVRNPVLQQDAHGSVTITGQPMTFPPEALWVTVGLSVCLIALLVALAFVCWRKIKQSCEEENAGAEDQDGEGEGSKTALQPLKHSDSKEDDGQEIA
For B1, the “binding in a display sort” value was “not found (inactive)”. In the case of B2 it was “not found (inactive)”; in that of B3, “not found (inactive)”. With B4 the entry was “not found (inactive)”; with B5, “not found (inactive)”. With B6 the entry was “not found (inactive)”; with B7, “not found (inactive)”; with B8, “not found (inactive)”. For the molecule B9, the “binding in a display sort” value was “not found (inactive)”.

Take B10: the “binding in a display sort” value is “not found (inactive)”. With B11 the entry was “not found (inactive)”; with B12, “not found (inactive)”; with B13, “not found (inactive)”.

Consider B14, for which the “binding in a display sort” value is “not found (inactive)”. For the molecule B15, the “binding in a display sort” value was “not found (inactive)”.

As to B16, the “binding in a display sort” value is “not found (inactive)”. On to B17, for which the “binding in a display sort” value is “not found (inactive)”.

With B18, the “binding in a display sort” value is “not found (inactive)”. Regarding B19, the “binding in a display sort” value is “not found (inactive)”.
